Measurements reported in the supplement of paper PMC8728848.
The full list was thinned out, with the strongest signals kept by preference.

Tests used:
Experiment in all cases: glycan array binding signal (z-score within array); higher = stronger binding
Conditions in all cases: glycan notation: IUPAC condensed, linker removed
[1] = target: Fuc(a1-2)Gal(b1-3)GalNAc(b1-4)[Neu5Ac(a2-3)]Gal(b1-4)Glc
How it was run: (§1)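 Glycan array data were curated from 3228 arrays in the Consortium for Functional Glycomics database and kept only where the protein sequence was available. Glycan names were converted to IUPAC-condensed notation, and columns mapping to the same glycan were averaged. The binding signal is a within-array Z-score, averaged across arrays of the same protein sequence at different concentrations or buffers and across linkers. Negative Z-scores can be read as non-binding.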

Fuc(a1-2)Gal(b1-3)GlcNAc = target: Fuc(a1-2)Gal(b1-3)GlcNAc
How it was run: as §1

Fuc(a1-2)Gal(b1-4)Glc = target: Fuc(a1-2)Gal(b1-4)Glc
How it was run: as §1

[2] = target: Fuc(a1-2)Gal(b1-4)GlcNAc6S
How it was run: as §1

[3] = target: Fuc(a1-2)Gal(b1-4)[Fuc(a1-3)]GlcNAc(b1-2)Man(a1-3)[Fuc(a1-2)Gal(b1-4)[Fuc(a1-3)]GlcNAc(b1-2)Man(a1-6)]Man(b1-4)GlcNAc(b1-4)[Fuc(a1-6)]GlcNAc
How it was run: as §1

[4] = target: Fuc(a1-2)[Gal(a1-3)]Gal(b1-3)GlcNAc
How it was run: as §1

[5] = target: Fuc(a1-2)[Gal(a1-3)]Gal(b1-3)GlcNAc(b1-2)Man(a1-3)[Fuc(a1-2)[Gal(a1-3)]Gal(b1-3)GlcNAc(b1-2)Man(a1-6)]Man(b1-4)GlcNAc(b1-4)GlcNAc
How it was run: as §1

[6] = target: Fuc(a1-2)[Gal(a1-3)]Gal(b1-4)Glc
How it was run: as §1

[7] = target: Fuc(a1-2)[Gal(a1-3)]Gal(b1-4)GlcNAc
How it was run: as §1

[8] = target: Fuc(a1-2)[Gal(a1-3)]Gal(b1-4)GlcNAc(b1-2)Man
How it was run: as §1

[9] = target: Fuc(a1-2)[Gal(a1-3)]Gal(b1-4)GlcNAc(b1-2)Man(a1-3)[Fuc(a1-2)[Gal(a1-3)]Gal(b1-4)GlcNAc(b1-2)Man(a1-6)]Man(b1-4)GlcNAc(b1-4)[Fuc(a1-6)]GlcNAc
How it was run: as §1

[10] = target: Fuc(a1-2)[Gal(a1-3)]Gal(b1-4)GlcNAc(b1-6)GalNAc
How it was run: as §1

[11] = target: Fuc(a1-2)[GalNAc(a1-3)]Gal(b1-3)GlcNAc
How it was run: as §1

[12] = target: Fuc(a1-2)[GalNAc(a1-3)]Gal(b1-4)GlcNAc(b1-2)Man
How it was run: as §1

[13] = target: Fuc(a1-2)[GalNAc(a1-4)]Gal(b1-4)GlcNAc
How it was run: as §1

[14] = target: Fuc(a1-3)[Gal(b1-4)]GlcNAc(b1-6)[Gal(b1-3)GlcNAc(b1-3)]Gal(b1-4)Glc
How it was run: as §1

[15] = target: Fuc(a1-3)[Gal3S(b1-4)]GlcNAc
How it was run: as §1

[16] = target: Gal(a1-3)Gal(b1-3)[Fuc(a1-4)]GlcNAc(b1-2)Man(a1-3)[Gal(a1-3)Gal(b1-3)[Fuc(a1-4)]GlcNAc(b1-2)Man(a1-6)]Man(b1-4)GlcNAc(b1-4)GlcNAc
How it was run: as §1

[17] = target: Gal(a1-3)Gal(b1-4)GlcNAc(b1-2)Man
How it was run: as §1

Gal(a1-3)GalNAc = target: Gal(a1-3)GalNAc
How it was run: as §1

[18] = target: Gal(a1-4)Gal(b1-3)GlcNAc(b1-2)Man(a1-3)[Gal(a1-4)Gal(b1-3)GlcNAc(b1-2)Man(a1-6)]Man(b1-4)GlcNAc(b1-4)GlcNAc
How it was run: as §1

Gal(b1-2)Gal = target: Gal(b1-2)Gal
How it was run: as §1

[19] = target: Gal(b1-3)GlcNAc(b1-3)Gal(b1-4)[Fuc(a1-3)]GlcNAc
How it was run: as §1

[20] = target: Gal(b1-3)[Fuc(a1-4)]GlcNAc(b1-6)GalNAc
How it was run: as §1

[21] = target: Gal(b1-4)GlcNAc(b1-2)Man(a1-3)[Gal(b1-4)GlcNAc(b1-2)Man(a1-6)][GlcNAc(b1-4)]Man(b1-4)GlcNAc(b1-4)[Fuc(a1-6)]GlcNAc
How it was run: as §1

[22] = target: Gal(b1-4)GlcNAc(b1-2)Man(a1-6)[GlcNAc(b1-2)Man(a1-3)]Man(b1-4)GlcNAc(b1-4)GlcNAc
How it was run: as §1

[23] = target: Gal(b1-4)GlcNAc(b1-3)Gal(b1-4)GlcNAc(b1-3)Gal(b1-4)GlcNAc
How it was run: as §1

[24] = target: Gal(b1-4)GlcNAc(b1-3)Gal(b1-4)GlcNAc(b1-3)Gal(b1-4)GlcNAc(b1-3)Gal(b1-4)GlcNAc(b1-2)[Gal(b1-4)GlcNAc(b1-3)Gal(b1-4)GlcNAc(b1-3)Gal(b1-4)GlcNAc(b1-3)Gal(b1-4)GlcNAc(b1-6)]Man(a1-6)[Gal(b1-4)GlcNAc(b1-3)Gal(b1-4)GlcNAc(b1-3)Gal(b1-4)GlcNAc(b1-3)Gal(b1-4)GlcNAc(b1-2)Man(a1-3)]Man(b1-4)GlcNAc(b1-4)[Fuc(a1-6)]GlcNAc
How it was run: as §1

[25] = target: Gal(b1-4)GlcNAc(b1-3)Gal(b1-4)GlcNAc(b1-3)Gal(b1-4)GlcNAc(b1-3)Gal(b1-4)GlcNAc(b1-3)Gal(b1-4)GlcNAc(b1-2)Man(a1-3)[Gal(b1-4)GlcNAc(b1-3)Gal(b1-4)GlcNAc(b1-3)Gal(b1-4)GlcNAc(b1-3)Gal(b1-4)GlcNAc(b1-3)Gal(b1-4)GlcNAc(b1-2)Man(a1-6)]Man(b1-4)GlcNAc(b1-4)GlcNAc
How it was run: as §1

[26] = target: Gal(b1-4)GlcNAc(b1-3)Gal(b1-4)GlcNAc(b1-3)Gal(b1-4)GlcNAc(b1-3)Gal(b1-4)GlcNAc(b1-3)Gal(b1-4)GlcNAc(b1-2)Man(a1-3)[Gal(b1-4)GlcNAc(b1-3)Gal(b1-4)GlcNAc(b1-3)Gal(b1-4)GlcNAc(b1-3)Gal(b1-4)GlcNAc(b1-3)Gal(b1-4)GlcNAc(b1-2)Man(a1-6)]Man(b1-4)GlcNAc(b1-4)[Fuc(a1-6)]GlcNAc
How it was run: as §1

B1: Gal 8 (Mus musculus), Q9JL15 (protein)
chain: MGGSHHHHHHGMASMLSLNNLQNIIYNPIIPYVGTITEQLKPGSLIVIRGHVPKDSERFQVDFQLGNSLKPRADVAFHFNPRFKRSSCIVCNTLTQEKWGWEEITYDMPFRKEKSFEIVFMVLKNKFQVAVNGRHVLLYAHRISPEQIDTVGIYGKVNIHSIGFRFSSASALPHTLGDLQSMETSALGLTQINRENIQKPGKLQLSLPFEARLNASMGPGRTVVIKGEVNTNARSFNVDLVAGKTRDIALHLNPRLNVKAFVRNSFLQDAWGEEERNITCFPFSSGMYFEMIIYCDVREFKVAINGVHSLEYKHRFKDLSSIDTLSVDGDIRLLDVRSW
glycan array binding signal (z-score) [1]: -0.259
glycan array binding signal (z-score) (Fuc(a1-2)Gal(b1-3)GlcNAc): 0.14
glycan array binding signal (z-score) (Fuc(a1-2)Gal(b1-4)Glc): 0.021
glycan array binding signal (z-score) [2]: -0.038
glycan array binding signal (z-score) [3]: -0.529
glycan array binding signal (z-score) [4]: 3.88
glycan array binding signal (z-score) [5]: 3.71
glycan array binding signal (z-score) [6]: 2.26
glycan array binding signal (z-score) [7]: 3.76
glycan array binding signal (z-score) [8]: 2.84
glycan array binding signal (z-score) [9]: 3.64
glycan array binding signal (z-score) [10]: -0.535
glycan array binding signal (z-score) [11]: 1
glycan array binding signal (z-score) [12]: 3.48
glycan array binding signal (z-score) [13]: -0.537
glycan array binding signal (z-score) [14]: 0.008
glycan array binding signal (z-score) [15]: -0.521
glycan array binding signal (z-score) [16]: -0.204
glycan array binding signal (z-score) [17]: 0.378
glycan array binding signal (z-score) (Gal(a1-3)GalNAc): -0.533
glycan array binding signal (z-score) [18]: -0.534
glycan array binding signal (z-score) (Gal(b1-2)Gal): -0.521
glycan array binding signal (z-score) [19]: 0.099
glycan array binding signal (z-score) [20]: -0.515
glycan array binding signal (z-score) [21]: -0.123
glycan array binding signal (z-score) [22]: -0.108
glycan array binding signal (z-score) [23]: 0.937
glycan array binding signal (z-score) [24]: 2.76
glycan array binding signal (z-score) [25]: 3.48
glycan array binding signal (z-score) [26]: 3.61
